Test results published in PubChem BioAssay (NCATS).
Records with an inconclusive call do not appear. Calls of active or inactive are those of the source. Unless noted, calls come from the whole dose curve; as a rule, active = well fitted curve in the direction sought with a large enough effect; inconclusive = small, poorly fitted or top-dose-only effect, or another doubt; inactive = no such curve, though single readings can be large; an effect the other way counts as inactive or inconclusive.

Assays:
[1] = Counterscreen qHTS for small molecule stabilizers of the endoplasmic reticulum resident proteome: GLuc-NoTag assay (AID 1508627); note: potency is the fitted concentration of half-maximal effect;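 for activity change, negative = inhibition: SH-SY5Y cells given compound then 100 nM thapsigargin to empty ER calcium; 0% = thapsigargin alone and -100% = DMSO vehicle control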
Procedure, shortened: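 SH-SY5Y cells stably expressing constitutively secreted GLuc without SERCaMP tag, exposed to compound for 19 hr, then to 100 nM thapsigargin for 4 hr at 37C. Medium luciferase was read by coelenterazine luminescence without lysis.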

[2] = target: Lysosomal acid glucosylceramidase (Homo sapiens) (UniProt P04062); test: Glucocerebrosidase-p2 (AID 348; in the data active = potency below about 10 µM; note: potency is the fitted concentration of half-maximal effect); settings: purified GBA, blue fluorogenic substrate, 40 min
Lysosomal acid glucosylceramidase (Homo sapiens), sequence (P04062 whole entry, looked up): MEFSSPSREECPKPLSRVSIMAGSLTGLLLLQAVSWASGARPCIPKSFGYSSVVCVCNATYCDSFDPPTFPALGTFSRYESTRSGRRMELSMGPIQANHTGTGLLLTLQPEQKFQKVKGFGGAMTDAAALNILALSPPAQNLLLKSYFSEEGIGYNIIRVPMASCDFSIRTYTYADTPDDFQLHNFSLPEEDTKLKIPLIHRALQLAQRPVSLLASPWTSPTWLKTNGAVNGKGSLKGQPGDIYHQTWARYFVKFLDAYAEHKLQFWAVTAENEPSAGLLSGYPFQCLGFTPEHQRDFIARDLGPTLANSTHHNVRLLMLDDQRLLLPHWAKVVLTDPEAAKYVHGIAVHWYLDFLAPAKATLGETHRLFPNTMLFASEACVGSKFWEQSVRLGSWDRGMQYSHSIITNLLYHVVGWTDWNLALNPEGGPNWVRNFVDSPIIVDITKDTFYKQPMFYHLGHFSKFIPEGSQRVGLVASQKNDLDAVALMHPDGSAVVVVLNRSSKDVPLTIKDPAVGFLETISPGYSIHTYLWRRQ
Procedure, shortened: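 Compounds titrated from 0.6 nM upwards against 0.2 nM enzyme in pH 5.9 citric acid/KH2PO4, taurocholate, tween-20; blue fluorogenic substrate 80 uM, 40 min room temperature, stopped and read Ex 365/Em 440 for AC50.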

[3] = target: Cytochrome P450 1A2 (Homo sapiens) (UniProt P05177); test: p450-cyp1a2 (AID 410; calls by dose curve; note: potency is the fitted concentration of half-maximal effect;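 for activity change, negative = inhibition: -100% = full effect of reference inhibitor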)
Cytochrome P450 1A2 (Homo sapiens), sequence (P05177 whole entry, looked up): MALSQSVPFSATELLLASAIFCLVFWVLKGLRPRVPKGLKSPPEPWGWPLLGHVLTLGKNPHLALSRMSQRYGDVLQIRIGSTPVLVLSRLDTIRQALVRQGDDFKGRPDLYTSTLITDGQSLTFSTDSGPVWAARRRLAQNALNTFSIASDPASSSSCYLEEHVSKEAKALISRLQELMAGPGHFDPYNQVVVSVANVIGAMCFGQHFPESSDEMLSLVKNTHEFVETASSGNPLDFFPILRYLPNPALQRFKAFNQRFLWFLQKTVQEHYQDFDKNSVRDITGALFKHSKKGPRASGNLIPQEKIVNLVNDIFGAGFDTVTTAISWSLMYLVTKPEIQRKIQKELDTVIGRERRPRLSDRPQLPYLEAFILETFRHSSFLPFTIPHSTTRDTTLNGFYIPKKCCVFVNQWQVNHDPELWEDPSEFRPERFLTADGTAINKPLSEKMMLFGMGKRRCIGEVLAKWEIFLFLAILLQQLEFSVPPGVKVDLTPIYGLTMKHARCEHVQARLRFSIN
Procedure, shortened: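 Luminescent readout of luciferin formed from Luciferin-ME by human CYP1A2; data normalized against complete inhibition by 57 uM furafylline. Enzyme 20nM, substrate 100uM at Km, 100mM KPO4 buffer, 60 min reaction at room temperature.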

[4] = NFAT Signaling Pathway (AID 444; active = well fitted curve in either direction with a large enough effect, not every such curve was filed as active;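 note: carbachol stimulus at about its EC50 of 1 µM final; % is set by controls: 0 for no effect and ±100 for the full control effect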); settings: Jurkat NFAT-bla M1, carbachol, beta-lactamase ratio, 5 h; at 7.69 µM (top of the series) unless noted
Procedure, shortened: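 Jurkat cells with NFAT-driven β-lactamase reporter and co-expressed M1 receptor, stimulated with carbachol (final 1 uM, ~EC50), compound titration, 5 h at 37 °C. CCF4 loaded 1 h at RT; 460/530 nm ratio gave %activity and AC50.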

[5] = Stat Signaling Pathway (AID 446; active = well fitted curve in either direction with a large enough effect, not every such curve was filed as active;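 note: ME-180 cervical cancer cells given 40 pM IL-6 alongside compound; SIE-controlled beta-lactamase reporter measured as 460/530 nm FRET emission ratio; % is set by controls: 0 for no effect and ±100 for the full control effect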); settings: ME-180 SIE beta-lactamase reporter, IL-6 stimulated, 5 h; at 7.69 µM (top of the series) unless noted
Procedure, shortened: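 ME-180 cells carrying a SIE-driven beta-lactamase reporter are stimulated with 40 pM IL-6 for 5 h at 37C in the presence of compound. The 460/530 nm FRET substrate ratio is read after 2.5 h at RT. Data are normalised to 300 pM IL-6 and to 125 nM JAK inhibitor controls.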

[6] = target: Glucocorticoid receptor (Homo sapiens) (UniProt P04150); test: GR-GFP Redistribution (AID 450;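 active = compounds whose dose series gives a full or clear partial fitted curve of increased nuclear translocation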; note: potency is the fitted concentration of half-maximal effect); settings: U2OS GR-GFP nuclear translocation, laser cytometry, 2 h
Glucocorticoid receptor (Homo sapiens), sequence (P04150 whole entry, looked up, the tested form may be a part): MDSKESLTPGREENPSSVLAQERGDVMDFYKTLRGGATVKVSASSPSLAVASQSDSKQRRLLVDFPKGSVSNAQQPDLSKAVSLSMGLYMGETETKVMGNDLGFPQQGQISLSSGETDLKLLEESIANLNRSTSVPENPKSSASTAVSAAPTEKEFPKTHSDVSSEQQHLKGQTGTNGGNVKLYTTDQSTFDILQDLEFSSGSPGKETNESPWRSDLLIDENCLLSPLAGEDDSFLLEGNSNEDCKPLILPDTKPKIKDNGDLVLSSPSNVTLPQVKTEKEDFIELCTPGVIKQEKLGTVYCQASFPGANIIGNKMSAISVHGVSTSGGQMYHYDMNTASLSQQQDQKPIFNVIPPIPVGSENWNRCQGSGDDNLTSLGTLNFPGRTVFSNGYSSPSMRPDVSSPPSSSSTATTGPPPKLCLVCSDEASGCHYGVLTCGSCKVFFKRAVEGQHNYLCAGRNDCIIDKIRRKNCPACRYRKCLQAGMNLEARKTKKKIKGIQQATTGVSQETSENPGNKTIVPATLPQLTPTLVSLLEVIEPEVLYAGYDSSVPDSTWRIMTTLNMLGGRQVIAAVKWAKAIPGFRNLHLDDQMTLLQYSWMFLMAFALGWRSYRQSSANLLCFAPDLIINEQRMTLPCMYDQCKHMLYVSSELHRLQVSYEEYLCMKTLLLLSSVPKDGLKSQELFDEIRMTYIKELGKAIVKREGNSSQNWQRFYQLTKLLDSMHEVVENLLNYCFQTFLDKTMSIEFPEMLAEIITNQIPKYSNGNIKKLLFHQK

[7] = target: Glucocorticoid receptor (Homo sapiens) (UniProt P04150); test: GR-EFC Redistribution (AID 451; calls by dose curve; note: potency is the fitted concentration of half-maximal effect); settings: CHO-K1 GR-EFC translocation, beta-gal luminescence, 2 h
Procedure, shortened: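 CHO-K1 cells expressing nuclear EA and GR-ED fragments of b-gal; compounds titrated up to 46 uM final, 2 h at 37 C. GR nuclear translocation read as complemented b-gal luminescence after 1 h RT detection.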

[8] = target: Mitogen-activated protein kinase 10 (Mus musculus) (UniProt Q61831); test: JNK3 AlphaScreen Assay (AID 530; active = well fitted curve in either direction with a large enough effect, not every such curve was filed as active;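 note: kinase came from lysate of stimulated human HepG2 cells; signal reports phosphorylation of biotinylated GST-cJun 1-79 at Ser73 with 10 µM ATP; % is set by controls: 0 for no effect and ±100 for the full control effect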)
Procedure, shortened: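 Pre-activated (IL-1β/TNFα) JNK3 in HepG2 lysates phosphorylates biotin-GST-cJun(1-79), 10 uM ATP; anti-phospho-cJun(Ser73) AlphaScreen read at room temperature, pH 7.6 Tris buffer. Compounds pre-incubated 15 min as titrations.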

[9] = target: 3',5'-cyclic-AMP phosphodiesterase 4B (Homo sapiens) (UniProt Q07343); test: qHTS Assay for Inhibitors of PDE-IV (AID 607; active = well fitted activation curve with a large enough effect in the main read-out, with a control signal flat, not every such curve was filed as active; note: % of control where 0% means no effect)
3',5'-cyclic-AMP phosphodiesterase 4B (Homo sapiens), sequence (Q07343 whole entry, looked up): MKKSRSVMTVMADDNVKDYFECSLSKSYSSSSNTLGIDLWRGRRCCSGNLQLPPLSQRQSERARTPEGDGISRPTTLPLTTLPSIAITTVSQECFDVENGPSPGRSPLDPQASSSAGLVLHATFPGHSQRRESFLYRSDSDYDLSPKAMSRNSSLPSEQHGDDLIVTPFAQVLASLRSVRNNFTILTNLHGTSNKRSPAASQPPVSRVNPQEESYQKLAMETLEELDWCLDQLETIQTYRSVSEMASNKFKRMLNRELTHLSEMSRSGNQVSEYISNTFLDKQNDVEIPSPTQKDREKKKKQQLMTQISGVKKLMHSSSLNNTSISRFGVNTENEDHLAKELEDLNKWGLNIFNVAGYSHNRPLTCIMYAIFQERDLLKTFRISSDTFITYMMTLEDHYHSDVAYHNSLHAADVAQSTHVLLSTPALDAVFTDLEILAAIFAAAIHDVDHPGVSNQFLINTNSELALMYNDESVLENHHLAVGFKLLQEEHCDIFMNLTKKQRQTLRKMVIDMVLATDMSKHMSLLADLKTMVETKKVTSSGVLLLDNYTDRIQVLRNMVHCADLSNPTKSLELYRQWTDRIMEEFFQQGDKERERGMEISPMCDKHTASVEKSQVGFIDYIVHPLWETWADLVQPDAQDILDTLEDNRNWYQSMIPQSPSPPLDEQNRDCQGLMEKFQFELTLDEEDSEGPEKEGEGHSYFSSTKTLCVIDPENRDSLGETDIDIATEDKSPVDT
Procedure, shortened: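 HEK293 ACTOne cells with CNG channel (1000/well), endogenous PDE4; membrane potential dye, compounds up to 22.9 uM final. Fluorescence Ex 535/Em 590; RO 20-1724 (100 uM final) as reference.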

[10] = target: Cytochrome P450 3A4 (Homo sapiens) (UniProt P08684); test: qHTS Assay for Activators of Cytochrome P450 3A4 (AID 885); note: nearly all actives have a fitted effect of over 65% in size
Cytochrome P450 3A4 (Homo sapiens), sequence (P08684 whole entry, looked up): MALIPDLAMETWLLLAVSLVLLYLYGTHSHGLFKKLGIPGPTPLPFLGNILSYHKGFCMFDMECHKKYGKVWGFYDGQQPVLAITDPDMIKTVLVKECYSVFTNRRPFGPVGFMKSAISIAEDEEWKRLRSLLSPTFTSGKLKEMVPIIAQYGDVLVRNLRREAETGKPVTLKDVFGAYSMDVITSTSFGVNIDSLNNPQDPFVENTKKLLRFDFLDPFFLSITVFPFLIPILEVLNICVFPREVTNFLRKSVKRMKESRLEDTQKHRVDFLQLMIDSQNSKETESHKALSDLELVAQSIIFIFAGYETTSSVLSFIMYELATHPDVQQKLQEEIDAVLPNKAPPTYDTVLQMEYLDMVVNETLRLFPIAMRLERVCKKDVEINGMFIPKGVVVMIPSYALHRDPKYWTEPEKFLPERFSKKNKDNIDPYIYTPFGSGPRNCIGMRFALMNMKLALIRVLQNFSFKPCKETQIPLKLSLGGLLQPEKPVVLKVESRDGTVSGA
Procedure, shortened: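 Human CYP3A4 (20 nM) with Luciferin-PPXE at 25 uM (its KM) in 200 mM KPO4; 10 min compound preincubation, then NADPH regeneration and 60 min reaction at RT. Luciferin read by luminescence; normalized to 57 uM ketoconazole full inhibition.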

[11] = qHTS Assay for Lipid Storage Modulators (AID 1519; calls by dose curve); settings: Drosophila S3 cells, BODIPY lipid droplet/cell ratio, laser cytometry, cells loaded with oleic acid; for activity change, negative = inhibition: at 57.5 µM (top of the series)
Procedure, shortened: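 Cells seeded at 5,000 per well were treated with compounds over a concentration series and loaded with oleic acid (400 uM, as added). Lipid droplet fluorescence (488 nm excitation, 500-530 nm channel) was read by laser-scanning cytometry and normalized to 20 uM Triacsin C.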

[12] = target: Dual specificity protein kinase CLK4 (Homo sapiens) (UniProt Q9HAZ1); test: qHTS Assay for Inhibitors of CDC-like Kinase 4 (Kinase-Glo Assay) (AID 1770); note: % is set by controls: 0 for no effect and ±100 for the full control effect; nearly all actives have a fitted effect of over 65% in size
Dual specificity protein kinase CLK4 (Homo sapiens), sequence (Q9HAZ1 whole entry, looked up): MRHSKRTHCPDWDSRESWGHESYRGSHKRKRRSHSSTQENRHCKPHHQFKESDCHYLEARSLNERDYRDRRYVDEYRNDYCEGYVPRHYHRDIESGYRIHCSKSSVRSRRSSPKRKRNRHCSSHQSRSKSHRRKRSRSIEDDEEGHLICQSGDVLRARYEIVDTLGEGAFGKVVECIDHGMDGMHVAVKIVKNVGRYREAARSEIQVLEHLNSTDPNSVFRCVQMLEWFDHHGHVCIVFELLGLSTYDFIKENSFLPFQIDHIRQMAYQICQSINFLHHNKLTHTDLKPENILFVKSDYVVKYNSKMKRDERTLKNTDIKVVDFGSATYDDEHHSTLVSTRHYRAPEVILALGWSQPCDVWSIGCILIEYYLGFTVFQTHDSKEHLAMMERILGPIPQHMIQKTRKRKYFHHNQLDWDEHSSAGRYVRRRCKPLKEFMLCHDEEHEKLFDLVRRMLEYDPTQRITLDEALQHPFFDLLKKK
Procedure, shortened: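 Recombinant human Clk4 (25 nM) phosphorylated RS repeat peptide (100 uM) with 1 uM ATP in Tris pH 7.5/MgCl2/EGTA/DTT/Triton buffer for 4.5 h at room temperature. Residual ATP was quantified by Kinase-Glo luciferase luminescence.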

[13] = target: Dual specificity protein kinase CLK4 (Homo sapiens) (UniProt Q9HAZ1); test: qHTS Assay for Inhibitors of CDC-like Kinase 4 (ADP-Glo Assay) (AID 1771); note: % is set by controls: 0 for no effect and ±100 for the full control effect; nearly all actives have a fitted effect of over 70% in size
Procedure, shortened: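 Luminescence from ADP-Glo reports ADP produced by 25 nM Clk4 acting on 100 uM RS repeat peptide with 1 uM ATP over 1 hr at room temperature; residual ATP is depleted before ADP is converted to ATP for detection.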

[14] = target: Dual specificity protein kinase CLK4 (Homo sapiens) (UniProt Q9HAZ1); test: qHTS Assay for Inhibitors of CDC-like Kinase 4 (ADP-FP Assay) (AID 1795); note: % is set by controls: 0 for no effect and ±100 for the full control effect; nearly all actives have a fitted effect of over 60% in size
Procedure, shortened: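 Recombinant human Clk4 (6.25 nM) phosphorylated RS repeat peptide (100 uM) with 1 uM ATP in Tris pH 7.5/MgCl2/EGTA/DTT/Triton buffer for one hour. ADP was quantified by Transcreener competitive fluorescence polarization against an ADP calibration curve.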

[15] = target: Ubiquitin carboxyl-terminal hydrolase 1 (Homo sapiens) (UniProt O94782); test: Inhibitors of USP1/UAF1: Pilot qHTS (AID 504865);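 note: rhodamine fluorescence freed from ubiquitin-rhodamine substrate followed over time; top concentration of the series differs between compounds; % is set by controls: 0 for no effect and ±100 for the full control effect; nearly all actives have a fitted effect of over 35% in size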
Ubiquitin carboxyl-terminal hydrolase 1 (Homo sapiens), sequence (O94782 whole entry, looked up): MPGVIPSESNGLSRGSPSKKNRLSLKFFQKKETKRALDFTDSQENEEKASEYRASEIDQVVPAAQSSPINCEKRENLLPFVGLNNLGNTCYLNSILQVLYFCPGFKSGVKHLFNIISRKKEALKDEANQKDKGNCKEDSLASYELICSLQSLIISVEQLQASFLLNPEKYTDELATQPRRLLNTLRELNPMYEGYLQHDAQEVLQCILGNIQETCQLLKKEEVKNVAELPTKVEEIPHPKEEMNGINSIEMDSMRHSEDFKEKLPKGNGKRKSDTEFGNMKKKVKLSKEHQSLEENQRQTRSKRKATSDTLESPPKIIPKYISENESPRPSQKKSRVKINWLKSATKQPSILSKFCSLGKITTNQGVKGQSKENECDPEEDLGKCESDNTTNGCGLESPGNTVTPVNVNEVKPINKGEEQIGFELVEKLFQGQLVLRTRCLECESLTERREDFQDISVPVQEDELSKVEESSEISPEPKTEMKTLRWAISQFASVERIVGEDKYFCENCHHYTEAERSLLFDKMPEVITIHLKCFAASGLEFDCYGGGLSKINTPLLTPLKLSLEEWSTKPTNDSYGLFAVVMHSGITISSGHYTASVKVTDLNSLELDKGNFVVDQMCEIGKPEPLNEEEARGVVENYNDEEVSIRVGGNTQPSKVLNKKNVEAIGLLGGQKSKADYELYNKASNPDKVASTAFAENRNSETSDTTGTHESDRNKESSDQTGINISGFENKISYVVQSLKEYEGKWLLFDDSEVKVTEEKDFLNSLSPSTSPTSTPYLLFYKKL
Procedure, shortened: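 USP1/UAF1 complex (1nM) preincubated with compound 15 min at room temperature, then Ub-Rho substrate (150nM final) added. Fluorescence read kinetically at 480/540 nm, 6 reads every 60 seconds. Buffer: 50mM HEPES pH 7.8, 0.5mM EDTA, 0.1 mg/ml BSA, 1mM TCEP, 0.01% Tween-20.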

[16] = Confirmatory qHTS for small molecule stabilizers of the endoplasmic reticulum resident proteome: Secreted ER Calcium Modulated Protein (SERCaMP) assay (AID 1508628); note: nearly all actives have a fitted effect of over 40% in size; note: potency is the fitted concentration of half-maximal effect
Procedure, shortened: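 SH-SY5Y cells stably expressing GLuc-SERCaMP, treated 16 h with compound (primary 1.53, 7.67, 38.3 uM; confirmation 11 concentrations, up to 76.6 uM), then 100 nM thapsigargin for 4 h. Secreted Gaussia luciferase in medium read by coelenterazine luminescence.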

[17] = AP1 Signaling Pathway (AID 357; active = well fitted curve in either direction with a large enough effect, not every such curve was filed as active;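 note: ME-180 reporter cells stimulated with EGF at its EC50 level; % is set by controls: 0 for no effect and ±100 for the full control effect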); settings: ME-180 AP-1-bla reporter, EGF-induced, beta-lactamase ratio, 5 h; at 7.69 µM (top of the series) unless noted
Procedure, shortened: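 First, ME-180 AP-1-bla cells were cultured overnight at 37 °C in low-serum Opti-MEM. Next, titrated compounds with EC50 EGF were incubated 5 hours. Finally, CCF4 was added for 2.5 hours and the 460/530 nm ratio recorded.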

[18] = Cell Viability qHTS for small molecule stabilizers of the endoplasmic reticulum resident proteome (AID 1508629); settings: cell viability counter-screen, 100 nM thapsigargin for final 4 h
[19] = target: Cytochrome P450 3A4 (Homo sapiens) (UniProt P08684); test: qHTS Assay for Inhibitors and Substrates of Cytochrome P450 3A4 (AID 884); note: potency is the fitted concentration of half-maximal effect; nearly all actives have a fitted effect of over 50% in size
Procedure, shortened: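 20 nM human CYP3A4 with 25 uM Luciferin-PPXE (at KM) in 200 mM KPO4, preincubated 10 min with compound; NADPH regeneration started a 60 min RT reaction. Luciferin detected by luminescence, normalized to 57 uM ketoconazole as full inhibition.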

[20] = qHTS Assay for Identification of Small Molecule Agonists for Hypoxia Response Element Signaling Pathway (AID 914; active = well fitted activation curve with a large enough effect in the signal ratio, with a control signal flat, not every such curve was filed as active; the % refers to the signal ratio; note: % of control where 0% means no effect); settings: ME-180 (cervical carcinoma) HRE-bla reporter, beta-lactamase ratio, CoCl2, 17 h; activation: stronger effect = higher value
Procedure, shortened: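 Positive modulation of EC50 CoCl2-induced hypoxia response element signaling is measured in ME-180 cells with a beta-lactamase reporter. Compounds are titrated, incubation runs 17 hours, and %Activity derives from the blue/green ratio.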

[21] = Confirmation and Secondary Assay for Modulators of Hemoglobin Beta Chain Splicing at IVS2 654 locus (AID 910);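 note: HeLa cells stably carrying EGFP split by mutant beta-globin IVS2-654 intron; % of control where 0% means no effect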
Procedure, shortened: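 HeLa cells stably expressing EGFP interrupted by β-globin IVS2-654 intron, seeded overnight in Opti-MEM/2% FCS, then treated 2 days at 37 °C. Restored splicing read as total peak GFP intensity per well by laser scanning cytometry (488 nm excitation, 500–520 nm emission); 500 nM antisense PNA as control.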

[22] = Confirmation and Secondary Assay for Modulators of Hemoglobin Beta Chain Splicing at IVS2 705 locus (AID 930);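 note: HeLa cells stably expressing the EGFP-705 splicing reporter; GFP fluorescence per well restored by corrected splicing of the IVS2-705 intron in EGFP; % of control where 0% means no effect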
Procedure, shortened: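 First, HeLa EGFP-705 cells are seeded at 500/well in Optimem with 2% FCS and left overnight. Next, compound or DMSO is added for 2 days. Finally wells are laser-scanned and total peak GFP intensity scored.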

[23] = measured here: cell count channel max response
[24] = measured here: lipid channel max response

O=C(c1ccccc1)N1CCN(Cc2cccc(Oc3ccccc3)c2)CC1
inactive: Potency [1]

Cc1nc2cnc(N3CCN(C)CC3)nc2n(Cc2ccc(F)cc2)c1=O
inactive: Potency [2] > 11.4 µM | Potency [3] | activity change, negative = inhibition [4] -12.3% | activity, negative = inhibition [5] -4.86% | Potency [6] > 9.22 µM | Potency [7] > 46 µM | outcome [8] | Potency [9] | Potency [10] | activity change, negative = inhibition [11] 3.55% | Potency [12] | Potency [13] | Potency [14] | Potency [15] | Potency [1] | Potency [16]
1.24%: max response [11, 24]
-0.123%: max response [11, 23]

O=c1c(CCc2ccccc2)nc2cnc(N3CCNCC3)nc2n1Cc1ccc(F)cc1
11.7%: max response [11, 24]
active: Potency [3] 10 µM
12.8%: max response [11, 23]
inactive: activity change, negative = inhibition [17] -10.5% | activity, negative = inhibition [5] 16.5% | Potency [6] > 9.22 µM | Potency [7] > 46 µM | outcome [8] | activity change, negative = inhibition [11] 2.57% | Potency [16] | max response [18] -14.8%

CN1CCN(c2ncc3nc(CCc4ccccc4)c(=O)n(Cc4ccc(F)cc4)c3n2)CC1
inactive: Potency [2] > 11.4 µM | activity change, negative = inhibition [17] 4.85% | Potency [3] | activity change, negative = inhibition [4] -12.2% | activity, negative = inhibition [5] -1.54% | Potency [6] > 9.22 µM | Potency [7] > 46 µM | outcome [8] | Potency [10] | activation [20] -6.17% | Potency [1]
active: Potency [19] 5.01 µM | Potency [16] 25.1 µM

Cc1cccc(CNc2ncnc3ccc(-c4ccccc4CN(C)C)cc23)c1
inactive: Potency [2] > 11.4 µM | activity change, negative = inhibition [17] -7.85% | activity, negative = inhibition [5] -2.09% | Potency [6] > 46 µM | Potency [7] > 46 µM | outcome [8] | outcome [21] | outcome [22] | activity change, negative = inhibition [11] 3.56%
active: Potency [1] 0.447 µM
-10.3%: max response [11, 23]
-6.74%: max response [11, 24]
